High-throughput results from PubChem.
SW480 rerep: inducers of DNA re-replication in SW480 colon cancer cells. SW480 DNA re-replication, Hoechst DNA content imaging, 48 h. Potency, µM (doses to about 46.1 µM), inactives show top-dose re-replication activation, most hits filed as activators. 340,000 tested, 1.8% active. AID 624297; also: potency is read from the fitted curve at half-maximal effect; % of control where 0% means no effect; nearly all actives have a fitted effect of over 55% in size
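250 cells/well; 23 nL cpd via pin tool; 48 hr, 37 C, 5% CO2; Hoechst 40 min; imager read of total nuclear intensity, ex 405/em 500-530 nm.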
MCF10A rereplic: inducers of DNA re-replication in MCF 10A breast cells; 350,000 tested, 2.9% active; Potency, µM (top dose mostly 46.1 µM), inactives show at the top dose activity, positive = re-replication, most hits filed as activators; MCF 10A DNA re-replication, Hoechst nuclear intensity, 48 h; AID 624296; also: potency is read from the fitted curve at half-maximal effect; % of control where 0% means no effect; nearly all actives have a fitted effect of over 50% in size
IL1B secr inh: blocks inflammasome-driven IL-1 beta release; THP-1 LPS/ATP IL-1B secretion, AlphaLISA, 16 h; stronger effect = lower value; activity change, % at 57.5 µM; 360,000 tested, 4.7% active; in the data active = activity change below about -50%; inconclusive = mostly about -30% to -49%; also: % is scaled to controls: 0 for no effect and ±100 for the full control effect
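Secreted IL-1B measured by AlphaLISA bead assay after 16 h compound exposure of THP-1 cells; compounds (final up to 57.5 uM) added 1 h before LPS (250 ng/mL) and ATP (1.25 mM) stimulation; lower signal means less secretion.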
BCR signal inh: inhibitors of chronic active B-cell receptor signaling; 340,000 tested, 0.05% active; ABC-DLBCL IkBa-CBG/CBR reporter, luminescence ratio, 4 h; AID 493014; Potency, µM (highest dose often 46.1 µM), for inactives: at the top dose activity change, negative = inhibition, actives largely listed as inhibitors; active = well fitted inhibition curve with a large enough effect in the signal ratio, with a control signal flat, not every such curve was filed as active; inconclusive = small, poorly fitted or top-dose-only effect, or effect the other way, or a change in a side signal; the % refers to the signal ratio;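 also: potency is read from the fitted curve at half-maximal effect; plate controls were basal doxycycline-induced cells for no effect and cells given 10 µM MG132 for full effect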
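Cell line TMD8 (human ABC DLBCL), stably expressing tet-inducible CBG68-IkBa fusion and CBR; IMDM/0.5% FBS; cpd up to 46 uM; dox induction, 4 h, 37C/5% CO2; dual luminescence; green/red ratio; MG132 control.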
DT40 TDP1 no CPT: qHTS for Inhibitors of human tyrosyl-DNA phosphodiesterase 1 (TDP1): qHTS in cells in absence of CPT; DT40 Tdp1-/- hTDP1 cells, no CPT, ATP luminescence, 48 h; Potency, µM (titrated, usually from 46.2 µM), for the others: top-dose activity change, negative = growth inhibition, usual class: inhibitors; 420,000 tested, 15% active; also: potency is read from the fitted curve at half-maximal effect; % is scaled to controls: 0 for no effect and ±100 for the full control effect; nearly all actives have a fitted effect of over 55% in size
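Growth of hTDP1-complemented DT40 Tdp1-knockout cells is measured by ATP luminescence after at least 48 hr compound exposure at 37 °C, with DMSO substituting for the 20 nM CPT used in the parallel screen.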
TDP1 cell CPT: DT40-hTDP1 cell growth loss with CPT; AID 686979; chicken DT40 Tdp1-/-;hTDP1 cells + 20 nM CPT, ATP luminescence, 48 h; Potency, µM (highest dose often 46.2 µM), for inactives: top-dose activity change, negative = growth inhibition, usual class: inhibitors; 420,000 tested, 12% active; also: potency is read from the fitted curve at half-maximal effect; % is scaled to controls: 0 for no effect and ±100 for the full control effect; nearly all actives have a fitted effect of over 55% in size
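Chicken DT40 Tdp1-/- cells complemented with human TDP1, 400 cells/well, exposed to compounds plus 20 nM camptothecin for at least 48 h at 37 C; viability read as ATP content by CellTiter-Glo luminescence.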
* = called active by the depositor; i = inactive; ? = inconclusive; / = no result shown; ! = a repeat was not active; [ ] = remark or other dose. Most compounds without a hit are left out; they make up all but 19% or so of the library. Unless noted, calls follow the shape of the dose curve; as a rule, active = well fitted curve in the direction sought with a large enough effect; inconclusive = small, poorly fitted or top-dose-only effect, or another doubt; inactive = no such curve, though single readings can be large; an effect the other way counts as inactive or inconclusive.

SMILES | SW480 rerep | MCF10A rereplic | IL1B secr inh | BCR signal inh | DT40 TDP1 no CPT | TDP1 cell CPT
O=C(CN1CCCc2ccccc21)Nc1cccc(S(=O)(=O)N2CCCC2)c1 | / | / | 19.6 | / | ? | ?
CCS(=O)(=O)N1CCC(C(=O)NCCC2=CCCCC2)CC1 | ? | ? | -7.3 | -0.3% | 5.0% | -9.4%
Cc1ccc(Oc2c(C(F)(F)F)oc3c(CN4CCCCC4C)c(O)ccc3c2=O)cc1 (centres undefined) | / | / | / | / | 25.9µM* | ?
NC(=O)CSc1nc2ccccc2c(=O)n1-c1ccccc1 | 1.6% | ? | 5.5 | -2.0% | 9.6% | 1.7%
CCOC(=O)/C(C#N)=C/c1c(N2CCN(c3ccc(OC)cc3)CC2)nc2c(C)cccn2c1=O | -1.6% | 1.7% | 29.5 | ? | ? | ?
Fc1ccc(Nc2ncnc3sc4c(c23)CCC4)cc1 | -9.9% | 23.1% | 0.0 | 0.1% | ? | ?
CCOC(=O)c1ccc([N+](=O)[O-])c(CS(=O)(=O)c2ccc(Cl)cc2)c1 | -0.8% | 20.6µM* | 22.2 | ? | -23.9% | -20.9%
Nc1ccn([C@@H]2O[C@H](C(=O)N3CCCN(Cc4cccs4)CC3)[C@@H](O)[C@H]2O)c(=O)n1 | / | / | 6.5 | / | 0.0% | 18.4%
COc1ccccc1Sc1nc(-c2ccccc2)ncc1OC | -2.2% | ? | 21.8 | 11.5% | 20.6µM* | ?
COc1cc(C(=O)Nc2cccc(OCc3cc(=O)n4c(C)csc4n3)c2)cc(OC)c1OC | / | / | / | / | 14.6µM* | 20.6µM*
Cc1cccn2cc(-c3ccc(S(=O)(=O)N4CCCCC4)cc3)nc12 | 1.6% | 21.4% | -10.9 | -1.0% | ? | ?
CCN(CC)S(=O)(=O)c1ccc(N2CCN(C)CC2)c(NC(=O)COc2ccc(F)cc2Cl)c1 | ? | ? | -3.4 | ? | 16.4µM* | ?
Fc1ccc(-c2noc3ncnc(NCC4CCN(Cc5ccc(Cl)cc5)CC4)c23)cc1 | / | / | / | / | 13µM* | ?
c1ccc(-c2csc(NC3=NCCCCC3)n2)cc1 | -1.7% | -23.9% | 0.0 | 16.3% | 8.2% | 13.2%
CN(Cc1cccs1)C(=O)c1cccc(S(=O)(=O)N2CCCCCC2)c1 | -1.2% | 11.8% | -20.7 | 4.6% | -16.7% | -22.3%
Cc1ccc(NC(=O)COC(=O)/C(=C/c2cccs2)c2cccs2)cc1S(=O)(=O)N(C)C | 0.4% | ? | -3.9 | 1.4% | 14.6µM* | 16.4µM*
CCCCCCCCCCCCCCCC(=O)C(F)(F)F | / | / | / | / | -5.2% | 8.4%
CN1C(=O)C(C)(C)N(C(=O)c2cccc([N+](=O)[O-])c2)c2ccccc21 | 5.8% | -2.1% | -14.4 | 1.7% | 0.1% | 3.5%
O=C1C=CC2=C3c4cc(O)c(O)cc4CC3(O)COC2=C1O (centres undefined) | -64.7% | -2.1% | -3.1 | / | ? | 16.4µM*!
Cc1[nH]c2ccccc2c1C(=O)CN1CCN(C2CCCCC2)CC1 | / | / | / | 2.8% | / | /
Cc1noc(C)c1C(=O)Nc1cccc(S(=O)(=O)N2CCOCC2)c1 | -6.7% | -2.1% | 0.0 | -3.0% | 0.2% | -13.1%
COc1ccc(-c2cnc(SCC(=O)Nc3cc(C)on3)n2Cc2ccco2)cc1 | -1.1% | 21.4% | -13.0 | ? | ? | -17.4%
CCc1nn(CC(=O)NCCC2=CCCCC2)c(=O)c2cc3cc(F)ccc3n12 | ? | 3.2% | 19.6 | 10.4% | -0.4% | -6.0%
COc1cc(C(=O)OC(C)c2ccc(F)cc2)ccc1OCC(=O)N1CCOCC1 (centres undefined) | -0.5% | -1.1% | 32.4 | ? | 23.1µM* | ?
COc1ccc(C2=Nc3ccccc3N(C(=O)Cc3cc(OC)cc(OC)c3)C2C(=O)NC(C)(C)C)cc1 (centres undefined) | / | / | -16.9 | / | -85.3% | 18.4µM*
